Results as given in PubChem BioAssay AID2599 (Sanford-Burnham Center for Chemical Genomics, 2010).
Out of some 330,000 compounds screened, about 5,800 (1.8%) were called active.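 The calls were made as follows: active = inhibition above about 50% at the single tested dose (limit read from the data); inactive = the rest.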 Many of the other results were omitted from the sample, so actives are more common in it than they were.

Target: Sentrin-specific protease 6 (Homo sapiens) (UniProt Q9GZR1)
Experiment: SENP6 protease inhibitors, primary screen, biochemical, luminescence, uHTS (AID 2599);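 also: plate controls were DMSO wells with enzyme for no effect and DMSO wells lacking enzyme for full effect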
Details: Recombinant SENP6 catalytic domain, aminoluciferin luminescence; at 10 µM; hits give high values

Sequence of Sentrin-specific protease 6 (Homo sapiens) (Q9GZR1 628-1112 limits assumed): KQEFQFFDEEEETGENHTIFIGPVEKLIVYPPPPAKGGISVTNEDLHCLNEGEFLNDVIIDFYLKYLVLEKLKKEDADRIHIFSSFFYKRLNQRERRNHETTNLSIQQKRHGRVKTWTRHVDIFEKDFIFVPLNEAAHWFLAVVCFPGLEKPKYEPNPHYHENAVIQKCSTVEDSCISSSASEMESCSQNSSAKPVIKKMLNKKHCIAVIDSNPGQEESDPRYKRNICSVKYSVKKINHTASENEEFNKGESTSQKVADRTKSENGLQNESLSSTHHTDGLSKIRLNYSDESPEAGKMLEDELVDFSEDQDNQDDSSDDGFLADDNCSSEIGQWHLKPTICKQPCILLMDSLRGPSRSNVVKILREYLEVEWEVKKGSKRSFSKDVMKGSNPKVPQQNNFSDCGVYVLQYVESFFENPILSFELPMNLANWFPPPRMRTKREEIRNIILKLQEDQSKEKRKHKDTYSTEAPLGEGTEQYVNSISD

inhibition, active:
N/C(=N\OC(=O)CCC1CCCCC1)c1ccccn1 87.4%, CCOC(=O)c1ccc(Nc2cc3ccccc3c(=O)[nH]2)cc1 85.9%, Cc1ccc(-n2cc3ccc([N+](=O)[O-])cc3n2)cc1 86.9%, COc1ccc(N=C(C)c2sc3ccccc3c2O)cc1 82.8%, O=C(Nc1ccc(C2CC2(Cl)Cl)cc1)c1cccc([N+](=O)[O-])c1 (stereo unspecified) 76.9%, COc1ccc(C(=O)Nc2ccc3c(c2)OCO3)cc1OC 80.8%, Cc1c(Cl)cccc1NC(=O)Nc1ccc(C(=O)N2CCCC2)cc1 61.5%, Clc1ccc(Nc2ccc3ccccc3n2)cc1 89.2%, O=c1c2c(nc3n1CCCCC3)sc1c(O)cccc12 51.8%, Clc1ccc(-c2cc(-c3ccccn3)on2)c(Cl)c1 95.1%, Cc1cccc(/C=N/NC(=O)CNc2cccc3ccccc23)n1 78.3%, O=C(/C=C/c1ccco1)Nc1ccc(Oc2ccccc2)cc1 80.1%, O=C(Nc1cccc([N+](=O)[O-])c1)c1ccc2c(c1)OCO2 66.7%

inhibition, inactive:
CC(C)(CNC(=O)c1ccc(Cl)c(S(=O)(=O)N2CCc3ccccc3C2)c1)N1CCOCC1 -0.183%, O=C(Nc1ccc2oc(-c3ccc4ccccc4c3)nc2c1)c1cccs1 -13.1%, O=C(Nc1c2c(nn1-c1cccc(Cl)c1)CS(=O)(=O)C2)c1cccs1 -6.08%, CN(C)/C=C(\C#N)C(=O)c1cccnc1Oc1cccc(F)c1 -2.99%, CN(Cc1ccccc1)C(=O)C1CCCN(c2ncnc3c2nc2n3CCCCC2)C1 (stereo unspecified) -17.3%, Cc1ccnc(NC(=O)CNC(=O)c2ccccc2)c1 6.25%, Nc1ccn(CC(=O)N2CCN(c3ccccn3)CC2)c(=O)n1 -3.83%, CCOC(=O)c1ccc(NC(=O)c2cc(=O)[nH]c3ccccc23)cc1 -1.31%, O=C(COC(=O)c1ccccc1Cl)NC1CCCCCCC1 -12.9%, CC(=O)Nc1cccc(-c2nc3ccccc3s2)c1C -16.1%, CCOc1ccc2[nH]c(=O)c(C(c3nnnn3CCOC)N3CCOCC3)cc2c1 (stereo unspecified) 7.39%, Clc1ccc(-c2csc(-c3ccncc3)n2)cc1 -16.8%, Cc1cccc(N)c1SC1CCCCC1O (stereo unspecified) 14.9%, CCCCC(CC)C(=O)Nc1ccc(Cl)cn1 (stereo unspecified) 0.311%, COc1cccc(N2C(=O)CC(N3CCc4ccccc4C3)C2=O)c1 (stereo unspecified) 0.083%, O=C(COC(=O)c1ccccn1)NNC(=O)c1ccc(Br)cc1 6.84%, Cc1nc(N)c(Br)c(C)c1Br 0%, CC(C)OC(=O)C(C#N)c1nc2ccccc2nc1N1CCN(Cc2ccccc2)CC1 (stereo unspecified) 6.5%, COC(=O)c1scc(S(=O)(=O)C(C)(C)C)c1-n1cccc1 -3.91%, CCCN(CCc1ccccc1)C1CCc2c(O)cccc2C1 (stereo unspecified) -8.37%, CCCCCc1ccc(-c2ccc(OCC)cc2)nc1 -5.2%, COc1ccc(S(=O)(=O)N2CCOCC2)cc1NC(=O)Cc1c(F)cccc1Cl 2.93%, Cc1ccc(NC(=O)CSCC(=O)Nc2sccc2C#N)cc1 0.055%, O=C(NCc1ccco1)C(c1ccncc1)N(C(=O)Cn1nnc2ccccc21)c1ccccc1 (stereo unspecified) -7.82%, COc1ccc(/C=C2\SC(=S)N(CC(=O)NNC(=O)c3ccncc3)C2=O)cc1 -3.66%, CN(C(=O)c1c(Cl)cnn1C)C12CC3CC(CC(C3)C1)C2 5.39%, Cc1ccc(NC(=O)C2CC2)cc1S(=O)(=O)N1CCOCC1 -10.6%, O=C(COC(=O)c1ccc2c(c1)OCCO2)NCc1ccccc1Cl 3.1%, Cc1ccc(C(=O)CNc2ccc(F)cc2)cc1 6.04%, C/C(=C\c1ccco1)C1Nc2cccc3cccc(c23)N1 -84.6%, Cc1cccc(NS(=O)(=O)c2ccc(C)c(C(N)=O)c2)c1 -6.03%, Cc1cccc(C)c1Nc1nnc(SCC(=O)Nc2sccc2C#N)s1 22.6%, O=C(NCC1CCCO1)c1ccc(S(=O)(=O)Nc2ccc(F)cc2)cc1 (stereo unspecified) -0.148%, O=C(N/N=C\c1cc(Br)c(Br)o1)C1COc2ccccc2O1 (stereo unspecified) -7.15%, Cc1nc(NC(=O)c2cccc(Cl)c2)sc1-c1csc(Nc2cccc(Cl)c2)n1 20%, Cc1c(C(C)CCCO)oc(=O)c2c1Oc1c(C)c(C(C)C[C@@H](C)O)oc(=O)c1C2 (stereo partly specified) 13.7%, O=C(CCCN1C(=O)/C(=C/c2ccccc2)SC1=S)Nc1ccc(O)cc1 21.3%, COc1ccc2oc(-c3cccc(NC(=O)CSc4ccc(Cl)cc4)c3)nc2c1 -0.568%, COc1ccc([N+](=O)[O-])cc1-c1nc2ccccc2nc1-c1ccccc1 -3.14%, Cc1noc(C)c1CSCC(=O)Nc1nc2ccc(Oc3ccccc3)cc2s1 14.7%, Cc1c(C(=O)NCCN(C)C)oc2ccc(S(=O)(=O)N3CCCC3)cc12 4.61%, CNCC(O)c1ccc(O)c(O)c1 (stereo unspecified) -10.1%, CCn1nnnc1SCC(=O)c1ccc(C)cc1C 16%, O=C(/C=C/c1ccc([N+](=O)[O-])o1)NNC(=O)c1ccc(F)cc1 -1.45%, COc1cccc(-c2nnc(SCCOc3ccc4c(C)cc(=O)oc4c3)o2)c1 -18.6%, COc1ccc(-c2oc3ncn(Cc4ccco4)c(=N)c3c2-c2ccc(OC)cc2)cc1 -13.1%, CCn1c(SCC(=O)NNC(=O)c2ccc(OC)cc2)nnc1C(C)C -13.3%, O=C(NCC1CCCO1)c1cc2c(s1)CCCC2 (stereo unspecified) 6.51%
